Each structure is given as a SMILES string. The campaign covered roughly 340,000 compounds. About 12,000 (3.5%) were called active. About 18% were inconclusive and are not listed. No cut-off for these calls is given here. The sample as a whole holds a higher share of actives than the screen did.

The nature of the assay: qHTS Assay for Inhibitors of Hepatitis C Virus (HCV). The assay is classed as functional. As to conditions: read-out: Potency. (In general: In qHTS, concentration-response curves come from the screen itself.)
Turning to `CO[C@H]1/C=C\O[C@@]2(C)Oc3c(C)c(O)c4c(O)c(c5c(c4c3C2=O)=NC2(CCN(CC(C)C)CC2)N=5)NC(=O)/C(C)=C\C=C/[C@H](C)[C@H](O)[C@@H](C)[C@@H](O)[C@@H](C)[C@H](OC(C)=O)[C@@H]1C`, the AC50 is 158 µM (active).

For `Cl.N[C@@H](CCC(=O)O)C(=O)O` [GLUTAMIC ACID HYDROCHLORIDE], the AC50 is 1.12 µM (active).

For the molecule `C#CC(=O)N(c1cc(OC)ccc1OC)C(C(=O)NC1CCCC1)c1cccs1` (stereo unspecified), the AC50 was 112 µM (active).

Take `O=C(O)c1cc(O)c2c(c1)[C@@H]([C@H]1c3cc(C(=O)O)cc(O)c3C(=O)c3c(O[C@@H]4O[C@H](CO)[C@@H](O)[C@H](O)[C@H]4O)cccc31)c1cccc(OC3O[C@H](CO)[C@@H](O)[C@H](O)[C@H]3O)c1C2=O` (stereo partly specified): the AC50 was 79.4 µM (active).

With `COc1ccc([C@@]23Oc4cc(OC)cc(OC)c4[C@]2(O)[C@H](O)[C@H](C(=O)N(C)C)[C@H]3c2ccccc2)cc1` [ROCAGLAMIDE], the AC50 is 100 µM (active).

In the case of `[N-]=[N+]=NC[C@H](Cc1ccccc1)N1CC[C@@H](OCc2ccccc2)CCC1=O`, the AC50 was 100 µM (active).
